Compounds with a hit are over-represented: about 2.8% of the library has one in this group of screens.
POLH inh: DNA polymerase eta (human) inhibition; Q9Y253; recombinant Pol eta, fluorescent DNA replication assay; Potency, µM (titrated, usually from 114 µM), for inactives: at the top dose activity change, negative = inhibition, usual class: inhibitors; hit rate 1.2% among 390,000; also: potency is read from the fitted curve at half-maximal effect; % is scaled to controls: 0 for no effect and ±100 for the full control effect
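Fluorescent replication assay: 50 nM final substrate added after a 15 min room-temperature compound preincubation with 10 nM enzyme. Signal taken at 0 min and again at 10 min.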
POLB inh: DNA polymerase beta (human) inhibition. Potency, µM (doses to about 114 µM), for inactives: at the highest dose activity change, negative = inhibition, actives largely listed as inhibitors. Pol beta primer extension/strand displacement, fluorescence kinetic. AID 485314. hit rate 1.3% among 340,000; also: potency is read from the fitted curve at half-maximal effect; % is scaled to controls: 0 for no effect and ±100 for the full control effect
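Homogeneous kinetic assay of primer extension and strand displacement by 10 nM Pol beta, preincubated 15 min at room temperature with compound before 50 nM substrate (final) was added. Read at 0 and 10 min; four-parameter Hill fit.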
PI5P4K alpha inh: PI5P4K alpha (human) kinase inhibition. P48426. PI5P4Kalpha enzyme, ADP-Glo luminescence, 60 min; hits give low values. max response, %. hit rate 1.2% among 330,000. AID 652105; active = max response of -50% or lower; inconclusive = between -30% and -50%; inactive = -30% or higher; also: value at the top dose of about 77 µM; % is scaled to controls: 0 for no effect and ±100 for the full control effect
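Controls without substrate or without enzyme flank wells where PI5P4Kalpha converts substrate using 5 microM ATP (final). Incubation lasts 60 minutes at room temperature; ADP formed is read by ADP-Glo luminescence.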
POLK inh: DNA polymerase kappa (human) inhibition; Q9UBT6; purified Pol kappa, fluorescent DNA synthesis assay, 10 min; hit rate 0.53% among 400,000; Potency, µM (doses to about 107 µM), without a hit: top-dose activity, negative = inhibition, usual class: inhibitors; also: potency is read from the fitted curve at half-maximal effect; % is scaled to controls: 0 for no effect and ±100 for the full control effect
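Pol kappa 10 nM + cpd, 15 min RT; start w/ substrate 50 nM final; fluorescence kinetic read, 0 and 10 min. Neg ctrl: buffer, no enzyme.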
FEN1 inh: blocks human flap endonuclease 1. AID 588795. Recombinant FEN1 flap cleavage, fluorescence, 15 min. P39748. hit rate 0.35% among 390,000. Potency, µM (top dose mostly 114 µM), inactives show at the top dose activity change, negative = inhibition, hits mostly inhibitors; also: potency is read from the fitted curve at half-maximal effect; % is scaled to controls: 0 for no effect and ±100 for the full control effect; nearly all actives have a fitted effect of over 65% in size
Target sequence (P39748 whole entry, looked up): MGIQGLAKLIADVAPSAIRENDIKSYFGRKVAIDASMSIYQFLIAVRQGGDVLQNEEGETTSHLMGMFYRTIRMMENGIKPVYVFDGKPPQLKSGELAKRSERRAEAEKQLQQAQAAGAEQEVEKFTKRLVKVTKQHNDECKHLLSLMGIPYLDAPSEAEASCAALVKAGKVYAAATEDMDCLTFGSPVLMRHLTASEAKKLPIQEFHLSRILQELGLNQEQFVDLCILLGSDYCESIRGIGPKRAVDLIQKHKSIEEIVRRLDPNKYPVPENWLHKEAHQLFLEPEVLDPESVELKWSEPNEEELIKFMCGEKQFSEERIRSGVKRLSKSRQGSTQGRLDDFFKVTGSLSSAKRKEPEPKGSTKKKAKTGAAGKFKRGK
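Steps: FEN1 (10 nM) dispensed; compound added by pin tool; 15 min at room temperature; substrate added to 50 nM final; reads at 0 min and 15 min; data normalized and fitted (four-parameter Hill).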
POLI inh: blocks human DNA polymerase iota activity; Q9UNA4; Pol iota fluorescent replication assay, 10 min; Potency, µM (doses to about 115 µM), for inactives: at the highest dose activity, negative = inhibition, usual class: inhibitors; hit rate 1% among 390,000; AID 588590; also: potency is read from the fitted curve at half-maximal effect
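Fluorescent replication assay read twice, at 0 min and 10 min after adding 50 nM (final) substrate. Enzyme (10 nM) and compounds were first incubated 15 min at room temperature; enzyme-free buffer wells were negative controls.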
Starred values were filed as active, the others as inactive; [ ] = dose if it differs, or a comment. Unless noted, calls follow the shape of the dose curve; as a rule, active = well fitted curve in the direction sought with a large enough effect; inconclusive = small, poorly fitted or top-dose-only effect, or another doubt; inactive = no such curve, though single readings can be large; an effect the other way counts as inactive or inconclusive.

`O=[N+]([O-])c1cccc2c([N+](=O)[O-])cccc12` gave POLH inh -7.0%, PI5P4K alpha inh 3.3, POLK inh -25.0%, FEN1 inh 3.1% and POLI inh -0.5%.
`O=C1CC(N2CCC(n3c(=O)[nH]c4ccccc43)CC2)C(=O)N1c1ccc(F)cc1` (centres undefined) gave POLH inh -14.7%, POLB inh inconclusive, PI5P4K alpha inh -4.9, POLK inh -8.6%, FEN1 inh -2.8% and POLI inh 14.8%.
Screening Oc1c(Cl)cc(Cl)cc1CN1CCN(Cc2ccccc2)CC1 returned POLH inh -4.7%, POLB inh 10.8%, POLK inh -12.5%, FEN1 inh -1.9% and POLI inh 31.6µM*.
Cc1ccc(CCNC(=O)c2cc3cc(S(=O)(=O)N4CCCCC4)ccc3n2C)cc1 was read as POLH inh -1.2%, POLB inh 11.6%, POLK inh -3.3%[60.1 µM], FEN1 inh inconclusive and POLI inh 4.5%.
`CC(C)CN(CC(C)C)c1ccc(C=C2C(=O)NC(=S)NC2=O)cc1[N+](=O)[O-]` gave POLH inh 25.1µM*, POLB inh 50.1µM*, PI5P4K alpha inh -100.7*, POLK inh inconclusive, FEN1 inh -5.5% and POLI inh 17.8µM*.
For Cc1ccc(-n2c(O)c(/C=N/NC(=O)c3ccncc3)c(=O)[nH]c2=O)cc1 the results were POLH inh -1.0%, POLB inh -8.0%, PI5P4K alpha inh -22.4, POLK inh -3.3%, FEN1 inh -16.0% and POLI inh -27.0%.
For N[C@@H](Cc1cc(Br)c(O)c(Br)c1)C(=O)O the results were POLB inh 22.4µM*.
O=c1oc(Cl)c(Cl)c2ccccc12 was read as POLH inh -6.2%, POLB inh inconclusive, PI5P4K alpha inh -27.3, POLK inh 3.9%[60.1 µM], FEN1 inh -17.0% and POLI inh inconclusive.
Screening CCCCCn1c(NC(=O)c2ccco2)c(C(=O)OCC)c2nc3ccccc3nc21 returned POLH inh 22.4µM*, POLB inh -8.4%, PI5P4K alpha inh 1.8, POLK inh -18.4%, FEN1 inh -6.8% and POLI inh 1.41µM*.
For Cn1ncc2c(NCc3ccco3)ncnc21 the results were POLK inh 11.4%, FEN1 inh 0.1% and POLI inh inconclusive.
For C[C@@H](Cc1cccc(C(F)(F)F)c1)NCCCc1ccccc1 the results were POLK inh -12.1%[19.4 µM].
For C[C@]12CC[C@@H]3c4ccc(OC(=O)N(CCCl)CCCl)cc4CC[C@H]3[C@@H]1CC[C@@H]2O the results were POLK inh 8.91µM*.
For Cc1ccc(NC(=O)Cn2c(=O)oc3cc(S(=O)(=O)N4CCCCCC4)ccc32)cc1Cl the results were POLH inh 6.5%, POLB inh inconclusive, POLK inh -15.1%[60.1 µM], FEN1 inh 14.6% and POLI inh -14.1%.
Screening CC[C@H](C)[C@H](NC(=O)[C@H](CO)NC(=O)[C@H](CC(N)=O)NC(=O)[C@H](CC(C)C)NC(=O)[C@H](Cc1ccc(O)cc1)NC(=O)[C@H](CCCCN)NC(=O)[C@H](CCCCN)NC(=O)[C@@H](NC(=O)[C@H](C)NC(=O)[C@H](CCSC)NC(=O)[C@H](CCC(N)=O)NC(=O)[C@H](CCCCN)NC(=O)[C@H](CCCNC(=N)N)NC(=O)[C@H](CC(C)C)NC(=O)[C@H](CCCNC(=N)N)NC(=O)[C@@H](NC(=O)[C@H](Cc1ccc(O)cc1)NC(=O)[C@H](CC(N)=O)NC(=O)[C@H](CC(=O)O)NC(=O)[C@@H](NC(=O)[C@H](Cc1ccccc1)NC(=O)[C@@H](NC(=O)[C@H](C)NC(=O)[C@H](CC(=O)O)NC(=O)[C@H](CO)NC(=O)[C@@H](N)Cc1cnc[nH]1)C(C)C)[C@@H](C)O)[C@@H](C)O)C(C)C)C(=O)N[C@@H](CC(C)C)C(=O)N[C@@H](CC(N)=O)C(N)=O returned POLK inh 17.9%[60.1 µM].
For CCOCCCNC(=O)c1c[nH]c2ccc(S(=O)(=O)N(C)c3ccc(Cl)cc3F)cc2c1=O the results were POLH inh -13.5%, POLB inh inconclusive, POLK inh -3.7%[60.1 µM], FEN1 inh 1.8% and POLI inh -29.0%.
Screening O=C(NCCCl)Nc1ccccc1NS(=O)(=O)c1cccs1 returned POLH inh -27.3%, PI5P4K alpha inh -6.1, POLK inh -5.8%, FEN1 inh 6.1% and POLI inh 67.6%.
Screening ClCCN(CCCl)c1ccc(/C=C/c2sc3ccccc3[n+]2CCCCI)cc1 returned POLK inh 28.2µM*, FEN1 inh inconclusive and POLI inh 89.1µM*.
For Cc1nn(Cc2ccccc2)c(C)c1C=C1C(=O)NC(=S)NC1=O the results were POLH inh -1.2%, POLB inh 28.1%, PI5P4K alpha inh -57.3*, POLK inh -26.5%, FEN1 inh 3.0% and POLI inh -1.6%.
`Cc1[nH]ccc2c1[nH]c1cc(=O)ccc12` gave POLH inh -16.1%, POLB inh inconclusive, PI5P4K alpha inh 0.4, POLK inh inconclusive, FEN1 inh -7.9% and POLI inh -19.1%.
For Cc1ccc(N2C(=O)/C(=C/c3ccc(CN(CCC#N)S(C)(=O)=O)o3)C(=O)NC2=S)cc1C the results were POLB inh 20µM*.
COCCNC(=O)c1c(NC(=O)c2ccc(Br)o2)n(Cc2ccccc2)c2nc3ccccc3nc12 was read as POLH inh -18.9%, POLB inh -2.4%, PI5P4K alpha inh 0.1, POLK inh -9.8%, FEN1 inh -19.4% and POLI inh inconclusive.
COC1(C)CC(c2ccccc2)c2c(c3ccccc3oc2=O)O1 (centres undefined) was read as POLK inh -2.4%[60.1 µM].
For Cc1ccc(CNc2cc(C)nc3nc(-c4ccc(C)cc4)nn23)cc1 the results were POLH inh -2.4%, POLB inh -21.1%, POLK inh -1.3%[60.1 µM], FEN1 inh -13.8% and POLI inh inconclusive.
COc1ccc(CCn2c(NN=C3CCCCC3)nc3c2c(=O)[nH]c(=O)n3C)cc1 was read as POLH inh inconclusive, POLB inh -23.3%, PI5P4K alpha inh inconclusive, POLK inh -17.7%, FEN1 inh 7.1% and POLI inh 17.8µM*.
O=C(CSc1nnc(NC(=O)c2ccccc2[N+](=O)[O-])s1)NCc1ccco1 was read as POLH inh inconclusive, POLB inh -9.7%, PI5P4K alpha inh -9.7, POLK inh -24.6%, FEN1 inh 10.5% and POLI inh inconclusive.
Screening COC(=O)C1=C(c2ccc3ccccc3c2)C[C@@H]2CC[C@H]1N2C(=O)NCc1ccco1 returned POLH inh 35.5µM*, PI5P4K alpha inh -20.6, POLK inh inconclusive, FEN1 inh -16.4% and POLI inh -28.1%.
Screening CN(C)S(=O)(=O)c1ccc(Cl)c(NC(=O)COC(=O)CN2C(=O)C3CCCCC3C2=O)c1 (centres undefined) returned POLH inh -4.1%, POLB inh 25.8%, PI5P4K alpha inh -3.8, POLK inh 2.2%, FEN1 inh 5.6% and POLI inh 153.7%.
